Laboratory results as given in PubChem BioAssay (NCATS).
A number with no mark means an inactive call. Inconclusive results are not listed. A call without a number means that no potency is given here. Active and inactive are the calls of the source. Unless noted, calls come from the whole dose curve; as a rule, active = well fitted curve in the direction sought with a large enough effect; inconclusive = small, poorly fitted or top-dose-only effect, or another doubt; inactive = no such curve, though single readings can be large; an effect the other way counts as inactive or inconclusive.

What was measured:
[1] = target: Cytochrome P450 1A2 (Homo sapiens) (UniProt P05177); experiment: p450-cyp1a2 (AID 410; calls by dose curve; note: potency is the fitted concentration of half-maximal effect)
Procedure, shortened: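 Luminescent demethylation readout: Luciferin-ME (100uM, equal to Km) turned over by 20nM CYP1A2 for 60 min at room temperature after NADPH regeneration addition, following 10 min compound preincubation. Normalization used 57 uM furafylline as full inhibition.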

[2] = target: Glucocorticoid receptor (Homo sapiens) (UniProt P04150); experiment: GR-GFP Redistribution (AID 450;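 active = compounds whose dose series gives a full or clear partial fitted curve of increased nuclear translocation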; note: potency is the fitted concentration of half-maximal effect); settings: U2OS GR-GFP nuclear translocation, laser cytometry, 2 h
[3] = target: Mitogen-activated protein kinase 10 (Mus musculus) (UniProt Q61831); experiment: JNK3 AlphaScreen Assay (AID 530; active = well fitted curve in either direction with a large enough effect, not every such curve was filed as active;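 note: kinase came from lysate of stimulated human HepG2 cells; signal reports phosphorylation of biotinylated GST-cJun 1-79 at Ser73 with 10 µM ATP; series mostly up to about 57 µM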)
Procedure, shortened: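 qHTS titrations with 15 min compound pre-incubation before adding ATP (10 uM final). Read-out: AlphaScreen of Ser73-phosphorylated biotin-GST-cJun using HepG2 lysate JNK3 activated by IL-1β and TNFα.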

[4] = target: Cytochrome P450 3A4 (Homo sapiens) (UniProt P08684); experiment: qHTS Assay for Inhibitors and Substrates of Cytochrome P450 3A4 (AID 884); note: potency is the fitted concentration of half-maximal effect; nearly all actives have a fitted effect of over 50% in size
Procedure, shortened: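 Luminescent readout of luciferin produced by CYP3A4 (20 nM) dealkylation of Luciferin-PPXE, 25 uM (its KM). NADPH-driven reaction ran 60 min at RT after 10 min compound preincubation; data scaled to 57 uM ketoconazole as 100% inhibition.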

[5] = target: Cytochrome P450 3A4 (Homo sapiens) (UniProt P08684); experiment: qHTS Assay for Activators of Cytochrome P450 3A4 (AID 885); note: nearly all actives have a fitted effect of over 65% in size
Procedure, shortened: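 CYP3A4 activity: Luciferin-PPXE O-dealkylation, 25uM substrate, 200mM KPO4, RT throughout. Read-out is luciferase luminescence; higher values reflect activation.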

[6] = target: Ubiquitin carboxyl-terminal hydrolase 1 (Homo sapiens) (UniProt O94782); experiment: Inhibitors of USP1/UAF1: Pilot qHTS (AID 504865); note: nearly all actives have a fitted effect of over 35% in size; note: potency is the fitted concentration of half-maximal effect;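 for activity change, negative = inhibition: rhodamine fluorescence freed from ubiquitin-rhodamine substrate followed over time; top concentration of the series differs between compounds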
Procedure, shortened: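 Kinetic fluorescence assay: 1nM USP1/UAF1, 15 min compound preincubation, then 150nM Ub-Rho; 480/540 nm.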

[7] = target: DNA dC->dU-editing enzyme APOBEC-3G (Homo sapiens) (UniProt Q9HC16); experiment: qHTS for inhibitors of Vif-A3G interactions: Validation (AID 588379); note: potency is the fitted concentration of half-maximal effect
Procedure, shortened: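 Yellow fluorescence (Ex 488, Em 500-530) of Vif-coexpressing HeLa A3G-eYFP cells, scanned by Acumen cytometer, reports blocked A3G degradation. Cells plated at 700/well overnight at 37 deg C before compound addition, then a further overnight compound incubation at 37 deg C.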

[8] = tested on: Zika virus NS2B-NS3 protease; experiment: Primary screen GU AMC qHTS for Zika virus inhibitors (AID 1347154); note: nearly all actives have a fitted effect of over 70% in size
Procedure, shortened: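 Fluorogenic AMC-substrate cleavage by noncovalent NS2B-NS3 protease complex (25 nM, pH 8.0 Tris buffer with Tween 20) followed for 15 minutes at room temperature (~20% conversion). Percent inhibition from ex340/em450 signal change, fitted by 4-parameter Hill equation.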

[9] = Primary qHTS for small molecule stabilizers of the endoplasmic reticulum resident proteome: Secreted ER Calcium Modulated Protein (SERCaMP) assay (AID 1508630)
Procedure, shortened: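 The SH-SY5Y reporter protocol was run at 3 concentrations up to 38.3 uM (primary) or 11 concentrations (follow-up): 16 h compound, 100 nM thapsigargin for 4 h, then extracellular luciferase luminescence.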

[10] = target: Glucocorticoid receptor (Homo sapiens) (UniProt P04150); experiment: GR-EFC Redistribution (AID 451; calls by dose curve; note: potency is the fitted concentration of half-maximal effect); settings: CHO-K1 GR-EFC translocation, beta-gal luminescence, 2 h
Procedure, shortened: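 Translocation of GR-ED fusion to nuclear EA restores b-gal, read by luminescence after 1 h room-temperature detection. Engineered CHO-K1 biosensor cells, 1,000/well, exposed 2 h at 37 C to titrations up to 46 uM final.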

[11] = target: 3',5'-cyclic-AMP phosphodiesterase 4B (Homo sapiens) (UniProt Q07343); experiment: qHTS Assay for Inhibitors of PDE-IV (AID 607; active = well fitted activation curve with a large enough effect in the main read-out, with a control signal flat, not every such curve was filed as active; note: potency is the fitted concentration of half-maximal effect)
Procedure, shortened: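 ACTOne HEK293 cells carry a modified cAMP-gated CNG channel and express endogenous PDE4; plated 1000 cells/well, compounds up to 22.9 uM final. Membrane-potential dye fluorescence (ex 535/em 590) was read; parental cells received 10 uM forskolin + 100 uM RO 20-1724.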

[12] = target: Cytochrome P450 2C9 (Homo sapiens) (UniProt P11712); experiment: qHTS Assay for Inhibitors and Substrates of Cytochrome P450 2C9 (AID 883); note: nearly all actives have a fitted effect of over 60% in size; note: potency is the fitted concentration of half-maximal effect
Procedure, shortened: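 Turnover of Luciferin-H (100uM, KM) by 10nM human CYP2C9 was measured over 60 min at 37C with NADPH regeneration; inhibitors and some substrates reduce luminescence. Data normalized to sulphaphenazole 57uM.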

[13] = target: Cytochrome P450 2C19 (Homo sapiens) (UniProt P33261); experiment: qHTS Assay for Inhibitors and Substrates of Cytochrome P450 2C19 (AID 899); note: potency is the fitted concentration of half-maximal effect; nearly all actives have a fitted effect of over 60% in size
Procedure, shortened: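 Reactions contain 5nM enzyme, 10uM Luciferin-H EGE (KM) and 50mM KPO4; compound preincubates 10 min at 37C, NADPH regeneration starts turnover for 60 min. Luminescence after detection reagent gives activity.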

[14] = target: Cytochrome P450 2D6 (Homo sapiens) (UniProt P10635); experiment: qHTS Assay for Inhibitors and Substrates of Cytochrome P450 2D6 (AID 891); note: potency is the fitted concentration of half-maximal effect; nearly all actives have a fitted effect of over 60% in size
Procedure, shortened: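 Luminescent read-out of luciferin formed by 5 nM human CYP2D6 demethylating 30 uM Luciferin-ME EGE (Km level) over 60 min at room temperature after NADPH regeneration addition. Data normalized to full inhibition by 1.43 uM quinidine.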

Chain of Cytochrome P450 2C19 (Homo sapiens) (P33261 whole entry, looked up): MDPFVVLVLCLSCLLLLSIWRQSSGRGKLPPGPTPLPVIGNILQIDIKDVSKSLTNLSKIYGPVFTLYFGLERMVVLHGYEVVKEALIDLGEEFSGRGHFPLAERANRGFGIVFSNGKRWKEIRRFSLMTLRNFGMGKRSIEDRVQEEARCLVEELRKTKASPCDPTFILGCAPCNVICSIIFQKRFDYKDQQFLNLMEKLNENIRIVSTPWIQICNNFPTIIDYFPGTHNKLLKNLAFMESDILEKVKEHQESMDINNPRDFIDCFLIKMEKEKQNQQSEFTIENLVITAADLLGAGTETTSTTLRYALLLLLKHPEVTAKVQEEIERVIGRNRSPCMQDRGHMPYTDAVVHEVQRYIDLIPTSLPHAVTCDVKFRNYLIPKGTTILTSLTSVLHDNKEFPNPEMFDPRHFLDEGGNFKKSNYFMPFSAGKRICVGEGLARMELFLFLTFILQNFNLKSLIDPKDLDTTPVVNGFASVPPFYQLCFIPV
Chain of Cytochrome P450 2C9 (Homo sapiens) (P11712 whole entry, looked up): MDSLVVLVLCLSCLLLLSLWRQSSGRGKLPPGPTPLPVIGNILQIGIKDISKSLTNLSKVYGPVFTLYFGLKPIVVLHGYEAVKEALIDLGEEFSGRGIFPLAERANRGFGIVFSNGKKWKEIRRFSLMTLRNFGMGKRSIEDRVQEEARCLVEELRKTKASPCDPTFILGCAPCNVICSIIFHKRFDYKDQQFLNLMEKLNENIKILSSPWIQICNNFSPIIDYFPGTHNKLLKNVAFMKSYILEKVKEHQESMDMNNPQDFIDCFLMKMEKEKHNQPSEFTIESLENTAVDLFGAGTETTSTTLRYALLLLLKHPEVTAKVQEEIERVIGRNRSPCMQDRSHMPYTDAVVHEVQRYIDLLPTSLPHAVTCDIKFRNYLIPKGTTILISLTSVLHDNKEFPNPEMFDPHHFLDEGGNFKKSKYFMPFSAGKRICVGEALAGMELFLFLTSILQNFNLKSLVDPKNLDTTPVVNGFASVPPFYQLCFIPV
Chain of Cytochrome P450 3A4 (Homo sapiens) (P08684 whole entry, looked up): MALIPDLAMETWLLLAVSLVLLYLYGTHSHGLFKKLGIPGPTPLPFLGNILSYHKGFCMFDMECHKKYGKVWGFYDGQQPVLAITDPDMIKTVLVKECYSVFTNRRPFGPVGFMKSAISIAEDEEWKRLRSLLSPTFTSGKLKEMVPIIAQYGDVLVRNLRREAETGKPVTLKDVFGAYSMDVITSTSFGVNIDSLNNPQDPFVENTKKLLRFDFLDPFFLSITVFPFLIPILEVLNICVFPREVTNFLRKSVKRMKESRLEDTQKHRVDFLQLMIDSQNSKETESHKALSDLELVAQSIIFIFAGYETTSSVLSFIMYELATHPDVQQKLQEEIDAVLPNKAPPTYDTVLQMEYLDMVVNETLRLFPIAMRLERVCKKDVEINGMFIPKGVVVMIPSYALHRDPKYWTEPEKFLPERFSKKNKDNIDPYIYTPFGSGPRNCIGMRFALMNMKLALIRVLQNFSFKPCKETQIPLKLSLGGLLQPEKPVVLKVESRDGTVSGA
Chain of Glucocorticoid receptor (Homo sapiens) (P04150 whole entry, looked up, the tested form may be a part): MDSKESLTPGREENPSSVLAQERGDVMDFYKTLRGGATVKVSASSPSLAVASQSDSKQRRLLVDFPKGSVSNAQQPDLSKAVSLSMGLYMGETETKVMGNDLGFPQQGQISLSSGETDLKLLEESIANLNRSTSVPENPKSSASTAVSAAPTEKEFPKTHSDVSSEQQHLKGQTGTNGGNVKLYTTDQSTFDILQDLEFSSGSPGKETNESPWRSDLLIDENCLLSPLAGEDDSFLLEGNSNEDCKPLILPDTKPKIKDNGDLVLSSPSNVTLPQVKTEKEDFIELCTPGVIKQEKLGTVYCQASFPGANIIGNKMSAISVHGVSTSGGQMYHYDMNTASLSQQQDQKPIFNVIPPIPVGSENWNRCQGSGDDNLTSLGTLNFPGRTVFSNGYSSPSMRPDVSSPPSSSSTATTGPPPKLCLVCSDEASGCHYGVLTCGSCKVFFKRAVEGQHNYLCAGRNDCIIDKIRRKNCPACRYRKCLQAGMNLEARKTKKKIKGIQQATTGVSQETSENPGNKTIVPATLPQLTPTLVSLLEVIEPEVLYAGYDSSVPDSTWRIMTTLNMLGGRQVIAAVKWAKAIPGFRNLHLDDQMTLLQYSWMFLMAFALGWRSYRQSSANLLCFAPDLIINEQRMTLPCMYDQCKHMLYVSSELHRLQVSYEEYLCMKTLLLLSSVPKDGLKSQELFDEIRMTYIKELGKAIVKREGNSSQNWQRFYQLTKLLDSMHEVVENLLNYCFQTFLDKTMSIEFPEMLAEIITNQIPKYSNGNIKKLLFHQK
Chain of Cytochrome P450 1A2 (Homo sapiens) (P05177 whole entry, looked up): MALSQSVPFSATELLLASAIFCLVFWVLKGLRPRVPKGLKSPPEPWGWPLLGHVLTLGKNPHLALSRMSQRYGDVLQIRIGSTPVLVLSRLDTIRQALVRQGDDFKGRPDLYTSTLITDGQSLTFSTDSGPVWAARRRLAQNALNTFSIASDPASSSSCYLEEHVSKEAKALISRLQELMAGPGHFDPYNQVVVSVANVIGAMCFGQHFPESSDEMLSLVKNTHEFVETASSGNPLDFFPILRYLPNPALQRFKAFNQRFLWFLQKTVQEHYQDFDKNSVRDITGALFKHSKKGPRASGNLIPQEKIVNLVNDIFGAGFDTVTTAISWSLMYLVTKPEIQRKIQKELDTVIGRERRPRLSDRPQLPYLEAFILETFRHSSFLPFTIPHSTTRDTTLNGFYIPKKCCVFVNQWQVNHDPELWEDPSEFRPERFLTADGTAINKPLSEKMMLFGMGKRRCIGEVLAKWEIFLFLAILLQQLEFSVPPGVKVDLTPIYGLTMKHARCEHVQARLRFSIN
Chain of DNA dC->dU-editing enzyme APOBEC-3G (Homo sapiens) (Q9HC16 whole entry, looked up): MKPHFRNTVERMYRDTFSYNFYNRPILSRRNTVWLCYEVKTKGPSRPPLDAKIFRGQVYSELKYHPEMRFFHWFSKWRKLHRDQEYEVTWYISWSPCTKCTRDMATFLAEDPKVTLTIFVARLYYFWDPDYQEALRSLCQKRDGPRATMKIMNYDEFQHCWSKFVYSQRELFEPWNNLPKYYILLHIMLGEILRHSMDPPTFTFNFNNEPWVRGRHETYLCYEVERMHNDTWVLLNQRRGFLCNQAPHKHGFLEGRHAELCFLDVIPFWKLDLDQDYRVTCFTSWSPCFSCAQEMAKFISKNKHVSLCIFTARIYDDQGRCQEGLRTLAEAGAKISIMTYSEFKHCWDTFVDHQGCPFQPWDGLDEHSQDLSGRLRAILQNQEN
Chain of 3',5'-cyclic-AMP phosphodiesterase 4B (Homo sapiens) (Q07343 whole entry, looked up): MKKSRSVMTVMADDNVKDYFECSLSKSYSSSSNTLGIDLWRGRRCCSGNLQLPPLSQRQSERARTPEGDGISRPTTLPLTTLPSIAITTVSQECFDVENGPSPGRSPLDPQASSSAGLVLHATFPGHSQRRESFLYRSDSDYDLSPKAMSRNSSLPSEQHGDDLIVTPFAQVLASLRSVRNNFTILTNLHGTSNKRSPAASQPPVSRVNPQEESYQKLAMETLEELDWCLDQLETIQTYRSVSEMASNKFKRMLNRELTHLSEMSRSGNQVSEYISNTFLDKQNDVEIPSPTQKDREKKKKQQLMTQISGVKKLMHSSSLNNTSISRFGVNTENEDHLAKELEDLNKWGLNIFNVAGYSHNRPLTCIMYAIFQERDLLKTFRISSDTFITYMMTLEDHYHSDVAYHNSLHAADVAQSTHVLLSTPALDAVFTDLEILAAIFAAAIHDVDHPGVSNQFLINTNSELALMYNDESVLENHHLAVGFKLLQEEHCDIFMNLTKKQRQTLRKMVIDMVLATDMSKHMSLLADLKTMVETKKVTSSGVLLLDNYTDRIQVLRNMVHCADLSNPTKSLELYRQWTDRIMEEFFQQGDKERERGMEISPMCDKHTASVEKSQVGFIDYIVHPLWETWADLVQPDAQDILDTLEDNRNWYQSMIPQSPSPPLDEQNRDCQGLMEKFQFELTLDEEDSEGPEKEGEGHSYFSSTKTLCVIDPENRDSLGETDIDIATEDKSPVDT
Chain of Ubiquitin carboxyl-terminal hydrolase 1 (Homo sapiens) (O94782 whole entry, looked up): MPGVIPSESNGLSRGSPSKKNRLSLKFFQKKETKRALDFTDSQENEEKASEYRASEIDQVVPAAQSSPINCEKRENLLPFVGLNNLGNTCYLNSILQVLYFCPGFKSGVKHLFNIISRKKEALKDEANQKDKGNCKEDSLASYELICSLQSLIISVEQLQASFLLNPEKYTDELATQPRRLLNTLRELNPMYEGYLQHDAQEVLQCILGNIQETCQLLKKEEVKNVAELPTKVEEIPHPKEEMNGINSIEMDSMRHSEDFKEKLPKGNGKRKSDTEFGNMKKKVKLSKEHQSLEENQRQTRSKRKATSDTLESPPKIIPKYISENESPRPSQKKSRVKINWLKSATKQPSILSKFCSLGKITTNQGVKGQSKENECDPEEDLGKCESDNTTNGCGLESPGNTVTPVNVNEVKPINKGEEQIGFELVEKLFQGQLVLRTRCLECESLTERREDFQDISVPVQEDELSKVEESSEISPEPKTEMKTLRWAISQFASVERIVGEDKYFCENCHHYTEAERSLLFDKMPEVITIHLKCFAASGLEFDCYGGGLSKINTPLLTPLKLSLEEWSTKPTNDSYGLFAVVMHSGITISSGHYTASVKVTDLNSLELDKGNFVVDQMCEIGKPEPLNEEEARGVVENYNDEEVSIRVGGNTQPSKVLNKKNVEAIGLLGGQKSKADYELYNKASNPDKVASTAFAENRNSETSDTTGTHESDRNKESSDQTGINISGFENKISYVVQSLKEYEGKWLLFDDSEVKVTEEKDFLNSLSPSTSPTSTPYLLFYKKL

COc1cccc(CNc2ccc3nc(-c4ccc(N)cc4)c(OC)n3n2)c1
Potency [1]: 39.8 µM (active) | Potency [2]: > 46 µM | Potency [3]: inactive | Potency [4]: 5.01 µM (active) | Potency [5]: inactive | Potency [6]: inactive | Potency [7]: inactive | Potency [8]: inactive | Potency [9]: inactive

CNC(=O)[C@H]1O[C@H](n2cnc3c(NCc4cccc(I)c4)ncnc32)[C@@H](O)[C@@H]1O
Potency [2]: > 46 µM | Potency [10]: > 46 µM | Potency [3]: inactive | Potency [5]: inactive | Potency [6]: inactive | Potency [7]: inactive | Potency [8]: inactive | Potency [9]: inactive

Cc1c(C(=O)NN2CCOCC2)nn(-c2ccc(Cl)cc2Cl)c1-c1ccc(I)cc1
Potency [2]: > 46 µM | Potency [10]: > 46 µM | Potency [3]: inactive | Potency [11]: inactive | Potency [12]: 6.31 µM (active) | Potency [13]: 7.94 µM (active) | Potency [7]: inactive | Potency [8]: inactive | Potency [9]: inactive

O=c1nc2ccccc2c2n1C[C@H](CN1CCN(c3ccccc3)CC1)N2
Potency [2]: > 46 µM | Potency [10]: > 46 µM | Potency [3]: inactive | Potency [11]: inactive | Potency [6]: inactive | Potency [7]: inactive | Potency [8]: inactive | Potency [9]: inactive

O=C(O)CC/C=C\C[C@@H]1CO[C@H](c2ccccc2Cl)O[C@@H]1c1ccccc1O
Potency [2]: > 46 µM | Potency [10]: > 46 µM | Potency [3]: inactive | Potency [5]: inactive | Potency [6]: inactive | Potency [7]: inactive | Potency [8]: inactive | Potency [9]: inactive

CC(=O)NCCc1c(Cc2ccccc2)[nH]c2ccccc12
Potency [1]: 12.6 µM (active) | Potency [2]: > 46 µM | Potency [10]: > 46 µM | Potency [11]: inactive | Potency [4]: 7.94 µM (active) | Potency [5]: inactive | Potency [7]: inactive | Potency [8]: inactive | Potency [9]: inactive

O=S(=O)(NCCCCCCc1ccccc1)c1cccc2c(Cl)cccc12
Potency [1]: 15.8 µM (active) | Potency [2]: > 46 µM | Potency [10]: > 46 µM | Potency [4]: 2.51 µM (active) | Potency [5]: inactive | Potency [7]: inactive | Potency [8]: inactive | Potency [9]: inactive

NCCCCNS(=O)(=O)c1ccc2c(Cl)cccc2c1
Potency [2]: > 46 µM | Potency [10]: > 46 µM | Potency [3]: inactive | Potency [12]: 2 µM (active) | Potency [5]: inactive | Potency [13]: 0.0025 µM (active) | Potency [6]: inactive | Potency [7]: inactive | Potency [8]: inactive | Potency [9]: inactive

CCCCC(=O)NCCc1c(Cc2ccccc2)[nH]c2ccccc12
Potency [1]: 3.16 µM (active) | Potency [10]: > 46 µM | Potency [3]: inactive | Potency [4]: 0.794 µM (active) | Potency [5]: inactive | Potency [7]: inactive | Potency [8]: inactive | Potency [9]: inactive

COc1ccc(-c2ccc(=N)n(CCCC(=O)O)n2)cc1
Potency [2]: > 46 µM | Potency [10]: > 46 µM | Potency [3]: inactive | Potency [12]: 3.16 µM (active) | Potency [13]: 0.158 µM (active) | Potency [6]: inactive | Potency [7]: inactive | Potency [8]: inactive | Potency [9]: inactive

CC(=O)[C@H](CC(C)C)NC(=O)[C@@H](CC(C)C)NC(=O)[C@H](CC(C)C)NC(=O)OCc1ccccc1
Potency [2]: > 46 µM | Potency [10]: > 46 µM | Potency [3]: inactive | Potency [11]: inactive | Potency [7]: 0.335 µM (active) | Potency [8]: inactive | Potency [9]: inactive

CCCCCCCCCCCCC(=O)N1CCCC[C@H]1CNC(=O)[C@@H](N)CCCCN
Potency [2]: > 46 µM | Potency [10]: > 46 µM | Potency [11]: inactive | Potency [13]: 7.94 µM (active) | Potency [6]: 50.1 µM (active) | Potency [7]: inactive | Potency [8]: inactive | Potency [9]: inactive

O=C(Nc1ccccc1)[C@@]12C[C@@H]1/C(=N/O)c1ccccc1O2
Potency [1]: 2.51 µM (active) | Potency [2]: > 46 µM | Potency [10]: > 46 µM | Potency [11]: inactive | Potency [7]: inactive | Potency [8]: inactive | Potency [9]: inactive

CCCn1c(=O)c2[nH]c(-c3ccccc3)nc2n(CCC)c1=O
Potency [1]: 0.0794 µM (active) | Potency [2]: > 46 µM | Potency [3]: inactive | Potency [11]: 0.379 µM (active) | Potency [5]: inactive | Potency [6]: inactive | Potency [7]: inactive | Potency [8]: inactive | Potency [9]: inactive

CCCCC[C@H](O)/C=C/[C@H]1C=CC(=O)[C@@H]1C/C=C\CCCC(=O)O
Potency [2]: > 20.6 µM | activity change, negative = inhibition [8]: 7.12% [at 6.83 µM] | activity change, negative = inhibition [9]: -13.8% [at 3.88 µM]

CCS(=O)(=O)N1CCC[C@H]2CN3CCc4cc(OC)ccc4[C@@H]3C[C@@H]21
Potency [2]: > 46 µM | Potency [10]: > 46 µM | Potency [3]: inactive | Potency [12]: inactive | Potency [4]: 5.01 µM (active) | Potency [5]: inactive | Potency [6]: inactive | Potency [7]: inactive | Potency [8]: inactive | Potency [9]: inactive

COc1ccccc1N1CCN(CCn2c(=O)[nH]c3c([nH]c4ccccc43)c2=O)CC1
Potency [2]: > 46 µM | Potency [10]: > 46 µM | Potency [3]: inactive | Potency [11]: inactive | Potency [5]: inactive | Potency [7]: inactive | Potency [8]: inactive | Potency [9]: inactive

C=CCN1CCN(c2nc3ccccc3nc2C#N)CC1
Potency [1]: 0.1 µM (active) | Potency [2]: > 46 µM | Potency [10]: > 46 µM | Potency [11]: inactive | Potency [5]: inactive | Potency [14]: 1.26 µM (active) | Potency [7]: inactive | Potency [8]: inactive | Potency [9]: inactive

COc1cccc(C=NC=Nc2cccc(OC)c2)c1
Potency [1]: 1 µM (active) | Potency [2]: > 46 µM | Potency [10]: > 46 µM | Potency [5]: inactive | Potency [7]: inactive | Potency [8]: inactive | Potency [9]: inactive

COc1cc(OC)c(C(=O)CCCCN2CCC3(CC2)NC(=O)NC3=O)cc1NS(=O)(=O)c1ccc(C(F)(F)F)cc1
Potency [1]: inactive | Potency [2]: > 46 µM | Potency [10]: > 46 µM | Potency [11]: inactive | Potency [5]: inactive | Potency [7]: inactive | Potency [8]: inactive | Potency [9]: inactive
